From PubChem BioAssay (EPA / NIEHS)
Records with an inconclusive call do not appear. Activity calls are given as the source filed them. Rule for the calls, unless noted: active = hit-call score of the fitted dose curve at least 0.9, where 1 is the maximum; inconclusive = response in the unintended direction; inactive = score below 0.9.

Tests used:
[1] = molecular target: Estrogen-related receptor gamma (Homo sapiens) (UniProt P62508); assay: ATG_ERRg_TRANS: Attagene TRANS-FACTORIAL HepG2 Assay for human Estrogen-Related Receptor gamma (ERRg) (AID 2282977); conditions: HepG2 Attagene TRANS reporter, ERRg transactivation;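 note: hits increase reporter signal over DMSO so potencies reflect activators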
Sequence of Estrogen-related receptor gamma (Homo sapiens) (P62508 whole entry, looked up, the tested form may be a part): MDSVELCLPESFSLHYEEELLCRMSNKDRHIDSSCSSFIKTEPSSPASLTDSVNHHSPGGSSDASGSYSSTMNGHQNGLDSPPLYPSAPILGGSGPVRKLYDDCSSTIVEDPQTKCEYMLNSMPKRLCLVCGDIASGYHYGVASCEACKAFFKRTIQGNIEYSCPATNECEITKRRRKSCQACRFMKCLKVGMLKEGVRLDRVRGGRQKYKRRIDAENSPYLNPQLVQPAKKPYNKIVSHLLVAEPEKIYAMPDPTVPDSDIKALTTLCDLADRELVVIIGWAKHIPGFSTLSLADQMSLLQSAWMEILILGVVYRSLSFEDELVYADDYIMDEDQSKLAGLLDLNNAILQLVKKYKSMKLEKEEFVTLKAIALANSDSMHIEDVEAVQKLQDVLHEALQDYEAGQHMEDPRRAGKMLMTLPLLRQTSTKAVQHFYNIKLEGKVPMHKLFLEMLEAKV
In short: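 Readout: fluorescent reporter-mRNA fragments resolved by capillary electrophoresis after RT-PCR and HpaI cut. Cells: transiently transfected HepG2 carrying GAL4-UAS reporters driven by exogenous NR-Gal4 chimeras, dosed 24 h. Activity fitted upward relative to DMSO baseline.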

[2] = molecular target: Bile acid receptor (Homo sapiens) (UniProt Q96RI1); assay: ATG_FXR_TRANS: Attagene TRANS-FACTORIAL HepG2 Assay for Farnesoid X Receptor (FXR) (AID 2282979); conditions: HepG2 Attagene TRANS FXR-GAL4 reporter transcription;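 note: hits raise reporter mRNA above DMSO so AC50 marks FXR activation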
Sequence of Bile acid receptor (Homo sapiens) (Q96RI1 whole entry, looked up, the tested form may be a part): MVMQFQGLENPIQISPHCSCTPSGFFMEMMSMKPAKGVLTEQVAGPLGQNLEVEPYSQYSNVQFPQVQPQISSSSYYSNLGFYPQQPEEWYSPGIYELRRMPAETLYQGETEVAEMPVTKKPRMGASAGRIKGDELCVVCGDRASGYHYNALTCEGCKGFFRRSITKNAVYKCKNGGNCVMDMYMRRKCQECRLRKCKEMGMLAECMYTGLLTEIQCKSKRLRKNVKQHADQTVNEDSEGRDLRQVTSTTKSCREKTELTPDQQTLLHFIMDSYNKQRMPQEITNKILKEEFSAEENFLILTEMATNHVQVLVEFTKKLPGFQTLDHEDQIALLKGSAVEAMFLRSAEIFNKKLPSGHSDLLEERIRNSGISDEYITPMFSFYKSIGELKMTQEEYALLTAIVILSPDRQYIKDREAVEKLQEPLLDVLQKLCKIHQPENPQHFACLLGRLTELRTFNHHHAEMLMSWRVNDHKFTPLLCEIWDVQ
In short: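 HepG2 cells were transiently transfected with GAL4-UAS reporters driven by chimeric NR-Gal4 proteins and dosed for 24 h. Reporter mRNA was quantified by RT-PCR, fluorescent labelling, HpaI digestion and capillary electrophoresis, with gain of signal scored versus DMSO.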

[3] = molecular target: Oxysterols receptor LXR-beta (Homo sapiens) (UniProt P55055); assay: ATG_LXRb_TRANS: Attagene TRANS-FACTORIAL HepG2 Assay for human Liver X Receptor beta (LXRb) (AID 2282981); conditions: HepG2 Attagene TRANS GAL4-LXRb reporter, mRNA
Sequence of Oxysterols receptor LXR-beta (Homo sapiens) (P55055 whole entry, looked up, the tested form may be a part): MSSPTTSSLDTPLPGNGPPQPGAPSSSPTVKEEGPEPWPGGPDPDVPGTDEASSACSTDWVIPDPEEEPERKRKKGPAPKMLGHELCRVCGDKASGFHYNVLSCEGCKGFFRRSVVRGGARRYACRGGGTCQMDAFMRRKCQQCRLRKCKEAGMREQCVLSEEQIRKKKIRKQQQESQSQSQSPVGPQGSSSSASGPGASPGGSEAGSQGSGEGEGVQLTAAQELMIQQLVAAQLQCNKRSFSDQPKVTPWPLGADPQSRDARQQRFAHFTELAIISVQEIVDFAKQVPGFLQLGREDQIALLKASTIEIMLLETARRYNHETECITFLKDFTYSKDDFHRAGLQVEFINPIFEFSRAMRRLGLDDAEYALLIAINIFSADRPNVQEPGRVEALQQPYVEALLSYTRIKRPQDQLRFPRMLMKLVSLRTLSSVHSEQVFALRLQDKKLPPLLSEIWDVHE
In short: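 Readout: fluorescent reporter mRNA fragments resolved by capillary electrophoresis after RT-PCR. System: transiently transfected human HepG2, exogenous LXRb-Gal4 chimera driving GAL4-UAS reporter, 24 h dosing. Activity fitted upward against DMSO baseline.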

[4] = molecular target: Hepatocyte nuclear factor 4-alpha (Homo sapiens) (UniProt P41235); assay: ATG_HNF4a_TRANS: Attagene TRANS-FACTORIAL HepG2 Assay for human Hepatocyte Nuclear Factor 4 alpha (HNF4a) (AID 2282982); conditions: HepG2 HNF4a transactivation reporter, mRNA readout
Sequence of Hepatocyte nuclear factor 4-alpha (Homo sapiens) (P41235 whole entry, looked up): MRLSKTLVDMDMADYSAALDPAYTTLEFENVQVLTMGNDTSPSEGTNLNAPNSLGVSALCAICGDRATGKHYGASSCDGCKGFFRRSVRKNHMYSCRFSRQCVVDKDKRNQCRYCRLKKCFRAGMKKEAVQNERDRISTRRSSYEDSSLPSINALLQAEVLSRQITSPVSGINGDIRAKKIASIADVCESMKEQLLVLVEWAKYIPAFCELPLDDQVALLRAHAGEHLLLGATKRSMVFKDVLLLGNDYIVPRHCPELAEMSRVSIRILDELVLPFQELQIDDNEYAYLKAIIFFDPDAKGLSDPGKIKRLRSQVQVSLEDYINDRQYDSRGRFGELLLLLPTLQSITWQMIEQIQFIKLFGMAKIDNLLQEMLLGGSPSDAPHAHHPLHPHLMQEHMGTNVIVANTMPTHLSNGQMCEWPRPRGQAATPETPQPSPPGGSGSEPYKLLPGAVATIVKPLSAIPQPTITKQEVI
In short: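 Transient MRTU transfection of HepG2, 24 h dosing. Readout: reporter mRNA via RT-PCR + capillary electrophoresis, fluorescence; activity fit upward relative to DMSO control.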

[5] = ATG_M_06_TRANS: Attagene TRANS-FACTORIAL HepG2 Assay for M06 Transcription Factor (Internal Marker) (AID 2282983); conditions: HepG2 Attagene TRANS M06 internal marker reporter;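 note: reporter transcript level by RT-PCR then capillary electrophoresis fluorescence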
In short: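 mRNA levels of a reporter transcript, quantified as FAM fluorescence on capillary electrophoresis, served as readout. HepG2 cells expressing exogenous GAL4-chimera reporter constructs were exposed for 24 h. Gain of signal over DMSO was evaluated.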

[6] = molecular target: Transcriptional activator Myb (Homo sapiens) (UniProt P10242); assay: ATG_Myb_CIS: Attagene CIS-FACTORIAL HepG2 Assay for human Myeloblastosis (Myb) Proto-Oncogene Transcription Factor (AID 2282986; active = hit-call score of the fitted dose curve at least 0.9, where 1 is the maximum; inactive = score below 0.9); conditions: HepG2 Attagene CIS-FACTORIAL Myb reporter transcription; actives raise or lower the signal
Sequence of Transcriptional activator Myb (Homo sapiens) (P10242 whole entry, looked up): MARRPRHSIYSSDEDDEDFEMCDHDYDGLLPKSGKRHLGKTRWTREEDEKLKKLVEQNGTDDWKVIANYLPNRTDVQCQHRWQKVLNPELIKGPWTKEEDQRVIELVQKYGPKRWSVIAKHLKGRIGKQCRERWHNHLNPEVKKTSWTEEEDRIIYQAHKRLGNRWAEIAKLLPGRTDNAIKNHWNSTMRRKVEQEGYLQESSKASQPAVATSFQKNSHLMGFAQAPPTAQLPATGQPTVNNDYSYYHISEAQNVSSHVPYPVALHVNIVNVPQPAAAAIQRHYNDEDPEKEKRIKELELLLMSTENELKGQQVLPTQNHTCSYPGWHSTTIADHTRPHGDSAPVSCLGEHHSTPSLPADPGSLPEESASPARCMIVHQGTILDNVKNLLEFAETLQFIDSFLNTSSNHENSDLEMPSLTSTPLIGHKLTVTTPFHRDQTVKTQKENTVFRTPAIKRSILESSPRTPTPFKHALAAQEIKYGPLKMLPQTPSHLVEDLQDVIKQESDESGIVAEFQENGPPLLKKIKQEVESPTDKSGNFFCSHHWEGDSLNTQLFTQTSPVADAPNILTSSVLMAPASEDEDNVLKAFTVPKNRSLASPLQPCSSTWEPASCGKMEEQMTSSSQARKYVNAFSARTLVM
In short: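 After 24 h of compound dosing, total RNA from transfected HepG2 cells is reverse-transcribed and the reporter sequences amplified, labeled and separated by capillary electrophoresis. Values come from bidirectional fitting against DMSO.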

[7] = molecular target: Glucocorticoid receptor (Homo sapiens) (UniProt P04150); assay: ATG_GR_TRANS: Attagene TRANS-FACTORIAL HepG2 Assay for human Glucocorticoid Receptor (GR) (AID 2282978); conditions: HepG2 Attagene TRANS GR reporter, mRNA transcription;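 note: activators score as hits since higher reporter transcript over DMSO is fitted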
Sequence of Glucocorticoid receptor (Homo sapiens) (P04150 whole entry, looked up): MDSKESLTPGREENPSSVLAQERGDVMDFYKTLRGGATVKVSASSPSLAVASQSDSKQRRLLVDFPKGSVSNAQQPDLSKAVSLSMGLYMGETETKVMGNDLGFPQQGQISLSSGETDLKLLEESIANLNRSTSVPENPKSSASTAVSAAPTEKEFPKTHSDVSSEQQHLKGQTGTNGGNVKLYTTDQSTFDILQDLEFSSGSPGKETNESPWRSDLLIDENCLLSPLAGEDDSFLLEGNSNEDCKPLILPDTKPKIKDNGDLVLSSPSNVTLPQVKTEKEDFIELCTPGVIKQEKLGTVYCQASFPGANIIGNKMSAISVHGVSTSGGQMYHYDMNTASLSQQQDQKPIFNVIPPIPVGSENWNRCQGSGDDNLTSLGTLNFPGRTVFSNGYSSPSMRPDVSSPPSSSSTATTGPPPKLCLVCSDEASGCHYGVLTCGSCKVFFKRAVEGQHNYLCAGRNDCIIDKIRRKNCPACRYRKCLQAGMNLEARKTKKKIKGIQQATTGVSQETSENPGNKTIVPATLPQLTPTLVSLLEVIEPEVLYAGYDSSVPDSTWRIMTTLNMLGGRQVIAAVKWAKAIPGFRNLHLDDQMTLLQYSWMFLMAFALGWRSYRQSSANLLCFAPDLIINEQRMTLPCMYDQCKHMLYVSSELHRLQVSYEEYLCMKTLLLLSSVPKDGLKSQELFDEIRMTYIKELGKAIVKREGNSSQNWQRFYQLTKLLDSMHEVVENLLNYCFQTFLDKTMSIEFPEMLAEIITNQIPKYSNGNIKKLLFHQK
In short: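 After 24 h incubation with test chemical, transfected HepG2 cells were lysed for RNA; reporter cDNA was amplified, FAM-labelled, HpaI-digested and sized on a capillary analyser. Signal gain relative to DMSO was scored.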

[8] = molecular target: Oxysterols receptor LXR-alpha (Homo sapiens) (UniProt Q13133); assay: ATG_LXRa_TRANS: Attagene TRANS-FACTORIAL HepG2 Assay for human Liver X Receptor alpha (LXRa) (AID 2282980); conditions: HepG2 Attagene TRANS reporter, LXRa transactivation
Sequence of Oxysterols receptor LXR-alpha (Homo sapiens) (Q13133 whole entry, looked up, the tested form may be a part): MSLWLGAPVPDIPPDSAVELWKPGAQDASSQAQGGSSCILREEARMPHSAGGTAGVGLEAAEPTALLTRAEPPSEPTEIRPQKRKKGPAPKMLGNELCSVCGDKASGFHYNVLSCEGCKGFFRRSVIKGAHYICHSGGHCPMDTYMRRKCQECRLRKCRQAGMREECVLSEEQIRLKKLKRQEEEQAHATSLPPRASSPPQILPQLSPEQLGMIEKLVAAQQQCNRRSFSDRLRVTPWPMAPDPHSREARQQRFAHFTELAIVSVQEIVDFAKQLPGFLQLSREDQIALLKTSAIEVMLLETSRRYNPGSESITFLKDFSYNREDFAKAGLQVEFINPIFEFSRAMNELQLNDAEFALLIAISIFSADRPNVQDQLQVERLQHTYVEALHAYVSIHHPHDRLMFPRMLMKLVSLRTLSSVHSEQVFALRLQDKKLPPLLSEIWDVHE
In short: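 HepG2 cells transiently transfected with GAL4-UAS reporter units for chimeric NR-Gal4 proteins, exposed to chemicals for 24 h. Reporter mRNA quantified by RT-PCR and capillary electrophoresis; gain of signal fitted relative to DMSO.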

[9] = molecular target: Nuclear receptor subfamily 4 group A member 2 (Homo sapiens) (UniProt P43354); assay: ATG_NURR1_TRANS: Attagene TRANS-FACTORIAL HepG2 Assay for human Nuclear Receptor Related Protein 1 (NURR1) (AID 2282985); conditions: HepG2 Attagene TRANS reporter, mRNA readout
Sequence of Nuclear receptor subfamily 4 group A member 2 (Homo sapiens) (P43354 whole entry, looked up, the tested form may be a part): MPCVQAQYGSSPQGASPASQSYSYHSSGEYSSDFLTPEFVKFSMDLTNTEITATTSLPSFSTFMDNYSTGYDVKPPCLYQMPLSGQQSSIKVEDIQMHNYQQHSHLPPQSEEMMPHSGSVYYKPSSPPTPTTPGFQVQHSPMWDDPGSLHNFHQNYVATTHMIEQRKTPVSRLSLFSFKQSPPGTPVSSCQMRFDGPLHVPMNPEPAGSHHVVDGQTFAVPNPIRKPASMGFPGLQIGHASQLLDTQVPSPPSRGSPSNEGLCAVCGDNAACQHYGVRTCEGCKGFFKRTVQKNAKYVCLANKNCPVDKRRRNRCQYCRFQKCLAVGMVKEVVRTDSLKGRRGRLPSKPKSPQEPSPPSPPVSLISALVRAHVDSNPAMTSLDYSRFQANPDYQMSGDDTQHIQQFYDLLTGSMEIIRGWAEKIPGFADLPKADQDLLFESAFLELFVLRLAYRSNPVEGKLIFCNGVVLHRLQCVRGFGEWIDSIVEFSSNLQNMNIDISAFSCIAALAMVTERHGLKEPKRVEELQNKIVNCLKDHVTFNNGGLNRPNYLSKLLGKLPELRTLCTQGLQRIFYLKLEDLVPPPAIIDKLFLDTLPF
In short: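 Read-out: reporter mRNA induction by RT-PCR plus capillary electrophoresis with fluorescence detection, after 24 h dosing of transfected HepG2 cells. Exogenous NR-Gal4 chimera activity drives GAL4-UAS reporter; activity fitted upward versus DMSO.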

[10] = ATG_M_32_TRANS: Attagene TRANS-FACTORIAL HepG2 Assay for M32 Transcription Factor (Internal Marker) (AID 2282984); conditions: HepG2 Attagene TRANS M32 internal marker reporter;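 note: transcript level of a background control reporter unit measured by RT-PCR and capillary electrophoresis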
In short: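 Read-out: fluorescent reporter cDNA fragments resolved by capillary electrophoresis after RT-PCR of total RNA. Transfected HepG2 cells were exposed to chemical for 24 h. Activity scored in the positive direction relative to DMSO.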

Measured: outcome

Oc1ccc(Nc2ccccc2)cc1
inactive: [1] | [2] | [3] | [4] | [5] | [6]

Cc1ccc(S(=O)(=O)NCl)cc1
not listed: [2] | [3] | [10]
inactive: all other assays above

OCC(F)(F)C(F)(F)C(F)(F)F
not listed: [1] | [2]
inactive: all other assays above

CS(C)(=O)=O
not listed: [1] | [3] | [4]
inactive: all other assays above

FC(F)(Br)C(F)(F)C(F)(F)C(F)(F)C(F)(F)C(F)(F)Br
not listed: [1] | [4]
inactive: all other assays above

CC(C)c1ccccc1N
inactive: [1] | [4] | [10] | [9] | [6]

O=C(O)C(F)(F)C(F)(F)C(F)(F)C(F)(F)C(F)(F)C(F)(F)C(F)(F)C(F)(F)C(F)(F)C(F)(F)C(F)(F)C(F)(F)C(F)(F)F
inactive: [7] | [8] | [3] | [5] | [10] | [6]

Cc1ccc(S(=O)(=O)OCC(F)(F)C(F)(F)C(F)(F)C(F)(F)C(F)(F)C(F)F)cc1
not listed: [1] | [2] | [4]
inactive: all other assays above

OCC(F)(F)C(F)(F)C(F)(F)C(F)F
not listed: [1] | [9]
inactive: all other assays above

FC(F)(F)C(F)(F)C(F)(F)N(C(F)(F)C(F)(F)C(F)(F)F)C(F)(F)C(F)(F)C(F)(F)F
inactive: [1] | [8] | [4] | [5] | [10] | [6]

CCCCOc1ccc(N)cc1
inactive: [1] | [8] | [3] | [10] | [6]

CN(C)Cc1ccccc1O
not listed: [1] | [4] | [9]
inactive: all other assays above
